Measurements taken from PubChem BioAssay AID1159580 (chemical genetic matrix, 2015).
The campaign covered roughly 5,500 compounds. About 2,000 (36%) were called active. Not shown: some 18% with an inconclusive outcome. No stated cut-off is given here; in the data, active means normalized growth mostly below about 0.91 (no sharp cut-off); inconclusive means no clear call, values can overlap the other calls; inactive means mostly above about 0.92. Some of the results follow.

Assay: chemical genetic growth profiling, strain panel (AID 1159580);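 further: tested at 20 µM; growth read once vehicle control cultures reached saturation at 30 °C; 1 = growth at the plate median or of vehicle wells; lower values mean less growth of the strain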
Details: S. cerevisiae deletion strains, growth OD

Measured: normalized growth

CCNC(=O)[C@H]1O[C@@H](n2cnc3c(N)nc(NCCc4ccc(CCC(=O)O)cc4)nc32)C(O)[C@H]1O (some centres undefined)
inactive: locus YAL040C, strain CLN3, active compounds read low 0.963 | locus YCL061C, strain MRC1 (second series), active compounds read low 0.991 | locus YDR363W, strain ESC2, active compounds read low 0.972 | locus YER002W, strain NOP16, active compounds read low 0.995 | locus YGR078C, strain PAC10, active compounds read low 0.992 | locus YJR075W, strain HOC1, active compounds read low 0.999 | locus YMR307W, strain GAS1, active compounds read low 1 | locus YNL153C, strain GIM3, active compounds read low 1 | locus YNL175C, strain NOP13, active compounds read low 0.98 | locus YNL197C, strain WHI3, active compounds read low 0.981 | locus YNL224C, strain SQS1, active compounds read low 1.03 | locus YOR083W, strain WHI5 (second series), active compounds read low 0.978 | locus YPL055C, strain LGE1, active compounds read low 0.953 | locus YPL241C, strain CIN2, active compounds read low 0.976
